Experimental data as given in PubChem BioAssay (EPA / NIEHS).
Results filed as inconclusive are left out. Calls of active or inactive are those of the source. The calls were made as follows, unless noted: active = hit-call score of the fitted dose curve at least 0.9, where 1 is the maximum; inactive = score below 0.9.

Key:
[1] = ATG_TAL_CIS: Attagene CIS-FACTORIAL HepG2 Assay for human TAL Basal Promoter (AID 2282966); conditions: HepG2 Attagene cis-factorial TAL promoter reporter; actives raise or lower the signal;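 also: background control endpoint measuring basal TAL promoter reporter mRNA not a specific factor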
How it was run: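 Transiently transfected HepG2 (cis-regulated reporter units), 24 h treatment, mRNA read by fluorescent CE after RT-PCR; bidirectional fit, DMSO baseline.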

[2] = ATG_TGFb_CIS: Attagene CIS-FACTORIAL HepG2 Assay for human Transforming Growth Factor (TGF) (AID 2282967); conditions: HepG2 Attagene CIS TGFb reporter, mRNA transcription; actives raise or lower the signal
How it was run: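 HepG2 cells transiently transfected with cis-promoter-driven multiple reporter units measure endogenous TF activity; reporter mRNA quantified at 24 h by RT-PCR, FAM labeling, HpaI digestion and capillary electrophoresis. Bidirectional fit vs DMSO.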

[3] = ATG_VDRE_CIS: Attagene CIS-FACTORIAL HepG2 Assay for human Vitamin D Receptor Element (VDRE) (AID 2282968); conditions: HepG2 VDRE cis-reporter transcription, actives raise or lower the signal
How it was run: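 Readout is VDRE-driven reporter mRNA reflecting endogenous factor activity in human HepG2 cells, sampled 24 h post-dose. Quantification used labelled RT-PCR products separated by capillary electrophoresis; bidirectional analysis relative to DMSO.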

[4] = target: Nuclear receptor subfamily 1 group I member 3 (Homo sapiens) (UniProt Q14994); test: ATG_CAR_TRANS: Attagene TRANS-FACTORIAL HepG2 Assay for human Constitutive Androstane Receptor (CAR) (AID 2282969; active = hit-call score of the fitted dose curve at least 0.9, where 1 is the maximum;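 also: activators raise reporter mRNA above DMSO so AC50 marks induction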); conditions: HepG2 Attagene TRANS-FACTORIAL CAR reporter
Nuclear receptor subfamily 1 group I member 3 (Homo sapiens), sequence (Q14994 whole entry, looked up, the tested form may be a part): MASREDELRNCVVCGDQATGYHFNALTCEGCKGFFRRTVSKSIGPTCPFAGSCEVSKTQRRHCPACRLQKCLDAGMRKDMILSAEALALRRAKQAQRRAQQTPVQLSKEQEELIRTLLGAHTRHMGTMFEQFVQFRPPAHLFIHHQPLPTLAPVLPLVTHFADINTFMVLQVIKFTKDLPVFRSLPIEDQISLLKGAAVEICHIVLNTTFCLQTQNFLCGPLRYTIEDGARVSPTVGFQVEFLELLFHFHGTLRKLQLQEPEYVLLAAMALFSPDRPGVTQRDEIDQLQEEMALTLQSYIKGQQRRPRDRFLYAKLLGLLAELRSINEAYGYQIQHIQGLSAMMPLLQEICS
How it was run: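 Signal is reporter mRNA induction relative to DMSO, measured 24 h after dosing by RT-PCR with fluorescent primer extension and capillary electrophoresis. Human HepG2 liver cells carried transiently transfected chimeric NR-Gal4/GAL4-UAS reporter constructs.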

[5] = target: X-box-binding protein 1 (Homo sapiens) (UniProt P17861); test: ATG_Xbp1_CIS: Attagene CIS-FACTORIAL HepG2 Assay for human X-box Binding Protein 1 (XBP1) (AID 2282972); conditions: HepG2 XBP1 cis-element reporter, Attagene multiplex; actives raise or lower the signal
X-box-binding protein 1 (Homo sapiens), sequence (P17861 whole entry, looked up): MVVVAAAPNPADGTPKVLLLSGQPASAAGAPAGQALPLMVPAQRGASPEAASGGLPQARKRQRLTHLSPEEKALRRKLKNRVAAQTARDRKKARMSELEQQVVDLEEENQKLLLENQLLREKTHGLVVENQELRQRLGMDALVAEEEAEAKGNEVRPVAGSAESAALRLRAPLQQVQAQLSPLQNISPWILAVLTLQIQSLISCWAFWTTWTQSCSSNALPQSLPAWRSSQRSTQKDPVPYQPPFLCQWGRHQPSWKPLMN
How it was run: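 Multiplexed cis-reporter readout in transfected HepG2 liver cells. Exposure lasted 24 hours. Activity in either direction was fitted against DMSO as negative control and baseline.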

[6] = ATG_GAL4_TRANS: Attagene TRANS-FACTORIAL HepG2 Assay for GAL4 (Internal Marker) (AID 2282976; active = hit-call score of the fitted dose curve at least 0.9, where 1 is the maximum); conditions: HepG2 Attagene TRANS GAL4 internal marker reporter
How it was run: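 HepG2 cells transiently transfected with multiplexed GAL4-UAS reporter constructs were dosed for 24 h. Reporter mRNA was measured by RT-PCR, 6-FAM primer extension, HpaI digestion and capillary electrophoresis, and gain of signal was fitted relative to DMSO.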

[7] = target: Estrogen receptor (Homo sapiens) (UniProt P03372); test: ATG_ERa_TRANS: Attagene TRANS-FACTORIAL HepG2 Assay for human Estrogen Receptor alpha (ERa) (AID 2282970; active = hit-call score of the fitted dose curve at least 0.9, where 1 is the maximum); conditions: HepG2 Attagene TRANS ERa GAL4 reporter, mRNA
Estrogen receptor (Homo sapiens), sequence (P03372 whole entry, looked up, the tested form may be a part): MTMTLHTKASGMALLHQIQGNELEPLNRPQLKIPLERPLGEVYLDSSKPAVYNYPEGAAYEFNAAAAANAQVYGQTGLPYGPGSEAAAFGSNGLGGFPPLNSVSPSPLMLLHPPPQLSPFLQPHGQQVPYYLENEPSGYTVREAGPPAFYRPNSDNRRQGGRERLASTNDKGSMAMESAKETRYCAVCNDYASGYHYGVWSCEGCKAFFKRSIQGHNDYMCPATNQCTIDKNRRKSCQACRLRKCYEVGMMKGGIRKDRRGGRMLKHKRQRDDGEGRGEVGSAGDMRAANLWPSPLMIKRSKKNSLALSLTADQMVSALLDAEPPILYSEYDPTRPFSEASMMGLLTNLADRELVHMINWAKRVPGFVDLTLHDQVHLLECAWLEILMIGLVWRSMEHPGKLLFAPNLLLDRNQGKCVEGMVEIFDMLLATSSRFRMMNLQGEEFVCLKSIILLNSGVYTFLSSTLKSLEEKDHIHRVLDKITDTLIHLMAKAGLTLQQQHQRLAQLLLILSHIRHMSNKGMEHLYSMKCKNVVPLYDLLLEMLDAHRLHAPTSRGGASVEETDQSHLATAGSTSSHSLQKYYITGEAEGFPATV
How it was run: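 One of 30 multiplexed endpoints from a HepG2 TRANS system, this one reports ERa-Gal4-driven reporter mRNA. Transcripts were quantified 24 hours post-dosing by fluorescent RT-PCR and capillary electrophoresis, with activity scored as induction over DMSO.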

[8] = ATG_M_19_TRANS: Attagene TRANS-FACTORIAL HepG2 Assay for M19 Transcription Factor (Internal Marker) (AID 2282974; active = hit-call score of the fitted dose curve at least 0.9, where 1 is the maximum); conditions: HepG2 Attagene TRANS-FACTORIAL M19 internal marker reporter
How it was run: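 Measured here: internal-marker reporter transcript from HepG2 cells transfected with MRTUs, harvested at 24 h. cDNA PCR products were 6-FAM labelled by primer extension, cut with HpaI for 2 h at 37 C, and resolved by CE.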

[9] = target: Steroid hormone receptor ERR1 (Homo sapiens) (UniProt P11474); test: ATG_ERRa_TRANS: Attagene TRANS-FACTORIAL HepG2 Assay for human Estrogen-Related Receptor alpha (ERRa) (AID 2282971; active = hit-call score of the fitted dose curve at least 0.9, where 1 is the maximum); conditions: HepG2 Attagene TRANS reporter, ERRa transactivation
Steroid hormone receptor ERR1 (Homo sapiens), sequence (P11474 whole entry, looked up, the tested form may be a part): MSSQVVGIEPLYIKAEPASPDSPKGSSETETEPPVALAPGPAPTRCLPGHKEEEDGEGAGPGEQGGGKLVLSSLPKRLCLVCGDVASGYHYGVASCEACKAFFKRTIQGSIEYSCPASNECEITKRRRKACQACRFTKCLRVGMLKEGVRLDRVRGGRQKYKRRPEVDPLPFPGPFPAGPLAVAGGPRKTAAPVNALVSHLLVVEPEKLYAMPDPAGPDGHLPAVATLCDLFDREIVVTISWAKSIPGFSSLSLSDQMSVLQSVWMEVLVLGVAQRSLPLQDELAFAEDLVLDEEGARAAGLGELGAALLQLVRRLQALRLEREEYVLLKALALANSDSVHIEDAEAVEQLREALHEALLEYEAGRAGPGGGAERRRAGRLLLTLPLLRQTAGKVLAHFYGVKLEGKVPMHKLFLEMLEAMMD
How it was run: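 HepG2 cells transiently transfected with multiplexed GAL4-UAS reporter units reading chimeric ERRa-Gal4 activity; 24 h compound exposure. Reporter mRNA measured by RT-PCR, 6-FAM labelling, HpaI digest and capillary electrophoresis; gain of signal fitted versus DMSO baseline.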

[10] = target: Estrogen-related receptor gamma (Homo sapiens) (UniProt P62508); test: ATG_ERRg_TRANS: Attagene TRANS-FACTORIAL HepG2 Assay for human Estrogen-Related Receptor gamma (ERRg) (AID 2282977; active = hit-call score of the fitted dose curve at least 0.9, where 1 is the maximum;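 also: hits increase reporter signal over DMSO so potencies reflect activators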); conditions: HepG2 Attagene TRANS reporter, ERRg transactivation
Estrogen-related receptor gamma (Homo sapiens), sequence (P62508 whole entry, looked up, the tested form may be a part): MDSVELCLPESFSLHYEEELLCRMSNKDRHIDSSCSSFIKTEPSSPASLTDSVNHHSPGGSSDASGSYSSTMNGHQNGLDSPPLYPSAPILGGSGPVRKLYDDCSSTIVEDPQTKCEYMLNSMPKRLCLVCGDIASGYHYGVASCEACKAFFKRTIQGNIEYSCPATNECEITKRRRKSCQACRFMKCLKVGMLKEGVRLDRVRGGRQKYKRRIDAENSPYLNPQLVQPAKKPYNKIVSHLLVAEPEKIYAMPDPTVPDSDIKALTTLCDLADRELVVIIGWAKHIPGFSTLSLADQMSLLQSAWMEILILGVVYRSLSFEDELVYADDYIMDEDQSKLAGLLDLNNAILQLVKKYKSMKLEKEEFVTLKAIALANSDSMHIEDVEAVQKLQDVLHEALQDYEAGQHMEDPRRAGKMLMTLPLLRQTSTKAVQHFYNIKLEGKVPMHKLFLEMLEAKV
How it was run: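 Induction of reporter transcripts through a chimeric NR-Gal4 protein is quantified in transfected human HepG2 liver cells after 24 h chemical exposure, using RT-PCR with capillary electrophoresis detection and DMSO as baseline.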

SMILES: C=CCOC(=O)CCC1CCCCC1
- outcome [1]: inactive
- outcome [2]: inactive
- outcome [3]: inactive
- outcome [4]: inactive
- outcome [5]: inactive
- outcome [6]: inactive

SMILES: CC(=O)OCc1ccc2c(c1)OCO2
- outcome [1]: inactive
- outcome [2]: inactive
- outcome [3]: inactive
- outcome [4]: inactive
- outcome [5]: inactive
- outcome [6]: inactive

SMILES: CC1COc2ccccc2N1C(=O)C(Cl)Cl (stereo not drawn)
- outcome [1]: inactive
- outcome [2]: inactive
- AC50 [3]: 17.7 µM (active)
- outcome [7]: inactive
- outcome [5]: inactive
- outcome [8]: inactive

SMILES: C[C@H]1C[C@H]2[C@@H]3CCC4=CC(=O)C=C[C@]4(C)[C@@]3(F)[C@@H](O)C[C@]2(C)[C@@]1(O)C(=O)COP(=O)(O)O
- outcome [1]: inactive
- outcome [2]: inactive
- outcome [3]: inactive
- outcome [7]: inactive
- outcome [5]: inactive
- outcome [8]: inactive

SMILES: CC(C)C(C)(C)C(C)(C)C(C)(C)S
- outcome [1]: inactive
- outcome [2]: inactive
- AC50 [3]: 6.65 µM (active)
- AC50 [7]: 40.8 µM (active)
- outcome [5]: inactive

SMILES: Nc1cc(Cl)c(O)c(Cl)c1
- outcome [1]: inactive
- outcome [2]: inactive
- AC50 [3]: 70.7 µM (active)
- outcome [7]: inactive
- outcome [9]: inactive
- outcome [5]: inactive
- outcome [8]: inactive
- outcome [10]: inactive

SMILES: O=C(O)CCCCCCCCCCC(=O)O
- outcome [1]: inactive
- outcome [2]: inactive
- outcome [3]: inactive
- outcome [7]: inactive
- outcome [5]: inactive
- outcome [8]: inactive

SMILES: CN(C)CCOCCN(C)C
- outcome [1]: inactive
- outcome [2]: inactive
- outcome [3]: inactive
- outcome [4]: inactive
- outcome [5]: inactive
- outcome [8]: inactive
- outcome [10]: inactive

SMILES: CC(C)(N)CO
- outcome [1]: inactive
- outcome [2]: inactive
- outcome [3]: inactive
- outcome [7]: inactive
- outcome [9]: inactive
- outcome [5]: inactive
- outcome [10]: inactive

SMILES: C#C[C@]1(O)CC[C@H]2[C@@H]3CCC4=Cc5oncc5C[C@]4(C)[C@H]3CC[C@@]21C
- outcome [1]: inactive
- outcome [2]: inactive
- AC50 [3]: 4.54 µM (active)
- AC50 [7]: 0.412 µM (active)
- AC50 [5]: 42.1 µM (active)

SMILES: CC(=O)[C@H]1CC[C@H]2[C@@H]3CC=C4C[C@@H](O)CC[C@]4(C)[C@H]3CC[C@]12C
- outcome [1]: inactive
- outcome [2]: inactive
- AC50 [3]: 22.6 µM (active)
- AC50 [7]: 1.32 µM (active)
- outcome [5]: inactive

SMILES: O=Cc1ccc(Cl)c([N+](=O)[O-])c1
- outcome [1]: inactive
- outcome [2]: inactive
- AC50 [3]: 100 µM (active)
- outcome [7]: inactive
- AC50 [5]: 149 µM (active)

SMILES: NC(=O)NC1NC(=O)NC1=O (stereo not drawn)
- outcome [1]: inactive
- outcome [2]: inactive
- outcome [3]: inactive
- outcome [4]: inactive
- outcome [5]: inactive
- outcome [6]: inactive

SMILES: CC(=O)C=CC1=C(C)CCCC1(C)C
- outcome [1]: inactive
- outcome [2]: inactive
- AC50 [3]: 1.26 µM (active)
- outcome [7]: inactive
- outcome [5]: inactive

SMILES: CCCc1ccccc1O
- outcome [1]: inactive
- outcome [2]: inactive
- outcome [3]: inactive
- outcome [4]: inactive
- outcome [5]: inactive
- outcome [6]: inactive

SMILES: CCCCC/C=C/C=C/C=O
- outcome [1]: inactive
- outcome [2]: inactive
- outcome [3]: inactive
- outcome [4]: inactive
- outcome [5]: inactive
- outcome [6]: inactive

SMILES: C=O
- outcome [1]: inactive
- outcome [2]: inactive
- outcome [3]: inactive
- outcome [4]: inactive
- outcome [5]: inactive
- outcome [8]: inactive
- outcome [6]: inactive
- outcome [10]: inactive
